Screens: PubChem, Broad Institute
The entries come from a sample that favours hits as a whole.
IDE exosite inh: exo-site inhibitors of human insulin-degrading enzyme; P14735; purified IDE, FL-6b probe fluorescence polarization; stronger effect = lower value; z-score at 20 µM; 17,000 compounds, 6.3% hits; AID 1259349;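 active = z-score of -3 or lower, meaning strong loss of probe binding signal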;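 note: His-tagged human IDE residues 42-1019 made in E. coli with 30 nM FL-6b probe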
* = called active by the depositor; ! = not confirmed by another sample.

SMILES	IDE exosite inh
O=C(C[C@@H]1CC[C@@H](NC(=O)C2CCOCC2)[C@@H](CO)O1)NCC1CCCCC1	2.1
COc1ccc(NC(=O)N2C[C@@H]3[C@H](c4ccccc42)[C@@H](CO)N3Cc2ccccn2)cc1	0.44
C[C@@H]1CN([C@@H](C)CO)C(=O)c2cc(NC(=O)CCCN(C)C)ccc2O[C@H]1CN(C)Cc1ccc(Cl)c(Cl)c1	1.4
CN(C)C(=O)c1ccc(-c2ccc([C@H]3[C@@H](CO)N4CCCCN(C(=O)C5CC5)C[C@H]34)cc2)cc1	3.7
COc1cccc(C#Cc2ccc([C@H]3[C@@H](CO)N4C(=O)CN(S(=O)(=O)c5ccccc5C)C[C@H]34)cc2)c1	-0.39
N#C[C@H]1[C@H](c2ccccc2)[C@H](CO)N1C(=O)CCN1CCCCC1	-0.87
COc1cccc(-c2ccc([C@@H]3[C@H]4CN(S(=O)(=O)c5cn(C)cn5)CCCCN4[C@H]3CO)cc2)c1	-5.5*
COc1ccc2c3c([nH]c2c1)[C@@H](CO)N(C(C)=O)CC31CCN(C(C)=O)CC1	1.2
O=C(Nc1ccccc1)N1CCCCN2[C@H](C1)[C@H](c1ccc(C#Cc3ccccc3)cc1)[C@@H]2CO	-0.69
O=C(NC1CCCC1)N1CCCCN2[C@H](CO)[C@H](c3ccc(-c4ccccc4)cc3)[C@H]2C1	-5*
COc1cccc(C#Cc2ccc([C@@H]3[C@H](CO)N4C(=O)CN(C(=O)Cc5cccnc5)C[C@@H]34)cc2)c1	-4.1*
CCS(=O)(=O)N1Cc2cc(C(=O)N(C)C)nc(-c3cccc(-c4ccc(C#N)cc4)c3)c2[C@@H]1CCO	1.4
O=C(C1CCC1)N1CC(=O)N2[C@@H](CO)[C@@H](c3ccc(C4=CCCCC4)cc3)[C@@H]2C1	-3.9*
CCCC#Cc1ccc([C@H]2[C@H](CO)N3C(=O)CN(C(=O)c4ccccc4)C[C@@H]23)cc1	4.1
COc1ccc(C#Cc2ccc([C@H]3[C@@H](CO)N4CCCCN(S(=O)(=O)c5ccccc5)C[C@@H]34)cc2)cc1	2.3
CCC(=O)N1CC(=O)N2[C@H](C1)[C@H](c1ccc(-c3ccccc3F)cc1)[C@@H]2CO	-3.5*
CS(=O)(=O)N1CC2(C1)[C@H](c1ccccc1)[C@@H](CO)N2Cc1ccccc1	-1.3
Cc1ccccc1-c1ccc2c(c1)O[C@H](CN(C)C(=O)Nc1ccc(C(F)(F)F)cc1)[C@H](C)CN([C@@H](C)CO)S2(=O)=O	-0.15
COc1cccc(C#Cc2ccc([C@@H]3[C@@H](CO)N4C(=O)CN(C(=O)C5CC5)C[C@H]34)cc2)c1	-1.9
COc1cccc(S(=O)(=O)N2CCCCN3[C@@H](CO)[C@@H](c4ccc(-c5ccccc5)cc4)[C@@H]3C2)c1	5.5
COc1cccc(C#Cc2ccc([C@@H]3[C@@H](CO)N4C(=O)CN(C(=O)Cc5ccccc5)C[C@@H]34)cc2)c1	0.0021
CC(C)CC#Cc1ccc([C@H]2[C@H](CO)N3C(=O)CN(S(C)(=O)=O)C[C@@H]23)cc1	4.6
CCCNC(=O)Nc1ccc2c(c1)OC[C@@H](C)N(Cc1cncnc1)C[C@@H](C)[C@H](OC)CN(C)C2=O	-1.2
O=C(c1cccnc1)N1CCCCN2[C@H](C1)[C@@H](c1ccc(C#Cc3ccccn3)cc1)[C@@H]2CO	-3.8*
C[C@@H]1CN([C@H](C)CO)C(=O)c2cc(NC(=O)CCCCCC(=O)Nc3ccccc3N)ccc2O[C@@H](C)CCCCO[C@H]1CN(C)Cc1ccc(Cl)c(Cl)c1	0.8
SMILES	IDE exosite inh
O=C(C1CCC1)N1CC(=O)N2[C@H](CO)[C@@H](c3ccc(-c4ccccc4F)cc3)[C@H]2C1	2.4
COCC(=O)N1CCCCN2[C@H](CO)[C@H](c3ccc(-c4cccc(C)c4)cc3)[C@@H]2C1	1.6
O=C(C[C@@H]1CC[C@H]2[C@@H](COC[C@H](O)CN2Cc2nccs2)O1)N1CCC(Cc2ccccc2)CC1	-1.1
O=C(CC1CC1)N1CC(=O)N2[C@H](C1)[C@@H](c1ccc(C#Cc3cccc(F)c3)cc1)[C@@H]2CO	-1.5
COc1ccc(-c2ccc([C@H]3[C@@H](CO)N4C(=O)CN(C(=O)C5CCOCC5)C[C@@H]34)cc2)cc1	0.45
N#C[C@@H]1[C@@H](c2ccccc2-c2ccccc2)[C@H](CO)N1C(=O)Cc1ccccc1	1.4
COCC(=O)N1CCCCN2[C@H](CO)[C@@H](c3ccc(-c4cccc(C)c4)cc3)[C@H]2C1	-0.66
O=C(Cc1ccccc1)N1CC(=O)N2[C@H](C1)[C@@H](c1ccc(-c3ccccc3)cc1)[C@@H]2CO	-2.1
CN(C)C(=O)c1ccc(-c2ccc([C@H]3[C@@H](CO)N4C(=O)CN(C(=O)C5CCCC5)C[C@@H]34)cc2)cc1	3.1
CN(C)CC(=O)N1[C@@H](CO)[C@H](c2ccccc2)C12CN(C(=O)c1ccc(F)cc1)C2	0.64
O=C(Cc1cccnc1)N1CC(=O)N2[C@H](CO)[C@@H](c3ccc(C#CC4CC4)cc3)[C@@H]2C1	2.5
N#C[C@H]1[C@H](c2ccc(-c3ccccc3)cc2)[C@H](CO)N1C(=O)Cc1ccccc1	2.2
